HT1080NT lethal: qHTS for induction of synthetic lethality in tumor cells producing 2HG: qHTS for the HT-1080-NT fibrosarcoma cell line | actives 1.6% (n = 360,000) | AID 686970, 2013 | Potency, µM (series often up to 46.1 µM), without a hit: at the top dose activity, negative = less viability, hits mostly cytotoxic | HT-1080-NT fibrosarcoma viability, CellTiter-Glo ATP luminescence, 48 h;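 further: NT is the 2HG producing partner of a matched IDH1 knockdown line; potency means the concentration at half of the fitted maximal effect; 0% = DMSO-treated cells and -100% = media-only wells without cells; nearly all actives have a fitted effect of over 55% in size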
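Viability of the 2HG-overproducing fibrosarcoma line after 48 hours of compound exposure at 37 degrees C was determined by luminescence with CellTiter-Glo, and concentration-effect curves were then fitted and categorized.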
TDP1 cell CPT: qHTS for Inhibitors of human tyrosyl-DNA phosphodiesterase 1 (TDP1): qHTS in cells in presence of CPT. chicken DT40 Tdp1-/-;hTDP1 cells + 20 nM CPT, ATP luminescence, 48 h. Potency, µM (series often up to 46.2 µM), without a hit: top-dose activity change, negative = growth inhibition, most hits filed as inhibitors. actives 12% (n = 420,000). AID 686979, 2013; further: potency means the concentration at half of the fitted maximal effect; nearly all actives have a fitted effect of over 55% in size
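Chicken DT40 Tdp1-/- cells complemented with human TDP1, 400 cells/well, exposed to compounds plus 20 nM camptothecin for at least 48 h at 37 C; viability read as ATP content by CellTiter-Glo luminescence.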
IL-1B inflam inh: qHTS for Inhibitors of Inflammasome Signaling: IL-1-beta AlphaLISA Primary Screen | THP-1 LPS/ATP IL-1B secretion, AlphaLISA, 16 h; hits give low values | activity change, % at 57.5 µM | actives 4.7% (n = 360,000) | AID 743279, 2014; in the data active means activity change below about -50%; inconclusive means mostly about -30% to -49%
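THP-1 cells pretreated 1 hr with compounds (up to 57.5 uM final), then stimulated with LPS (250 ng/mL final) plus ATP (1.25 mM final); secreted IL-1B measured by AlphaLISA after 16 hr, decreased signal indicating inhibition.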
HT1080 IDH1KD tx: qHTS for induction of synthetic lethality in tumor cells producing 2HG: qHTS for the HT-1080-IDH1KD cell line; HT-1080 IDH1 knockdown viability, ATP luminescence, 48 h; actives 2% (n = 360,000); Potency, µM (titrated, usually from 46.1 µM), for the others: top-dose activity, negative = toxicity, actives largely listed as cytotoxic; AID 686971, 2013;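 further: potency means the concentration at half of the fitted maximal effect; 0% = DMSO wells and -100% = cell-free medium wells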
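Using the IDH1-knockdown HT-1080 line run in the same batch and compound series as the NT line, viability after 48 h at 37 °C was determined by CellTiter-Glo luminescence and expressed as % activity.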
DT40 TDP1 no CPT: qHTS for Inhibitors of human tyrosyl-DNA phosphodiesterase 1 (TDP1): qHTS in cells in absence of CPT | DT40 Tdp1-/- hTDP1 cells, no CPT, ATP luminescence, 48 h | Potency, µM (doses to about 46.2 µM), without a hit: at the top dose activity change, negative = growth inhibition, most hits filed as inhibitors | actives 15% (n = 420,000) | AID 686978, 2013; further: potency means the concentration at half of the fitted maximal effect; nearly all actives have a fitted effect of over 55% in size
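Growth of hTDP1-complemented DT40 Tdp1-knockout cells is measured by ATP luminescence after at least 48 hr compound exposure at 37 °C, with DMSO substituting for the 20 nM CPT used in the parallel screen.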
12-LOX inh: Primary qHTS assay for inhibitors of human arachidonate 12S-lipoxygenase (ALOX12): Round 2; purified 12hLO, xylenol orange hydroperoxide absorbance; Potency, µM (series often up to 108 µM), for inactives: at the top dose activity change, negative = inhibition, actives largely listed as inhibitors; AID 1671190, 2021; Polyunsaturated fatty acid lipoxygenase ALOX12 (Homo sapiens), P18054; actives 1.1% (n = 580,000); further: potency means the concentration at half of the fitted maximal effect
Target sequence (P18054 whole entry, looked up): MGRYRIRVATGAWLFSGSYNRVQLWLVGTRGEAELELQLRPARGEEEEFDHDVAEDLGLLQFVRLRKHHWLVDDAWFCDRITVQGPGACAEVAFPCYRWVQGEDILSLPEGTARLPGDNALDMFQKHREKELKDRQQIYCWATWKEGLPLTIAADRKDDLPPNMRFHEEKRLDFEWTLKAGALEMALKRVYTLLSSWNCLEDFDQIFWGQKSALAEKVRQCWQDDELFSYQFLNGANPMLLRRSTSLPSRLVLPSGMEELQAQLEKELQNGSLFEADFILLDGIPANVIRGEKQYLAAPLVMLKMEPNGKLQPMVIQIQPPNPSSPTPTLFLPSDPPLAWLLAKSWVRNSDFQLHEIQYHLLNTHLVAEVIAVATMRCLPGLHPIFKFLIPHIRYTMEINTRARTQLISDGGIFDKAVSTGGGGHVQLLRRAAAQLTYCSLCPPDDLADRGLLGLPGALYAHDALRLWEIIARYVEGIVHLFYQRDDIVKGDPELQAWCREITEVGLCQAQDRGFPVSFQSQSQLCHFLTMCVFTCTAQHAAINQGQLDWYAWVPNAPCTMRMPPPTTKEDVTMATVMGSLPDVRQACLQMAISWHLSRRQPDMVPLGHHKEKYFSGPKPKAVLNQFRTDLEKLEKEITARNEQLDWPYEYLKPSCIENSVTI
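Hydroperoxide product was detected by ferrous iron/xylenol orange as the 573 to 405 nm absorbance ratio. Arachidonic acid at 40 uM (final) was turned over for 30 min at room temperature by 150 nM human 12hLO, pH 7.0 Hepes buffer, after 15 min compound preincubation.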
Active calls of the source: *; i = inactive; ? = inconclusive; / = no result shown; [ ] = remark or other dose. Many of the other results were omitted from the sample, so hits are more common in it than they were. Unless noted, the call rests on the fitted dose curve; in most records, active means well fitted curve in the direction sought with a large enough effect; inconclusive means small, poorly fitted or top-dose-only effect, or another doubt; inactive means no such curve, though single readings can be large; an effect the other way counts as inactive or inconclusive. Unless noted, on the % scale 0 is the no-effect control and ±100 the full control effect.

SMILES | HT1080NT lethal | TDP1 cell CPT | IL-1B inflam inh | HT1080 IDH1KD tx | DT40 TDP1 no CPT | 12-LOX inh
CCc1nnc2sc(-c3cc(-c4ccccc4)nc4ccccc34)nn12 | -2% | 35µM* | 14 | 23% | ? | 15%
CC1=C(C(=O)N(C(C)C)C(C)C)CC(CC(=O)NCCCN(C)C)C(=O)N1Cc1ccccc1 (centres undefined) | 17% | -1% | 0 | 12% | 0% | -4%
O=C(NCc1ccco1)c1cc(S(=O)(=O)N2CCCc3ccccc32)ccc1Cl | -3% | 15µM* | 0 | 0% | 13µM* | -12%
O=C1c2ccccc2C(=O)N1CCCOc1ccccc1 | 4% | 7% | 44 | 1%[9.24 µM] | 7% | 11%
COc1ccc(CCNC(=O)CSc2nnc(-c3ccccc3)c3ccccc23)cc1OC | 9% | 16µM* | 0 | 7% | ? | -13%
Cc1cc(C)cc(Cn2c(C)c(C(=O)N(C)Cc3ccc(F)cc3)sc2=O)c1 | -26% | ? | -28 | ? | ? | 2%
CCCCc1ccc(C2C3=C(CC(C)(C)CC3=O)NC3=C2C(=O)c2ccccc23)cc1 (centres undefined) | -6% | ? | ? | -19% | ? | -29%
C/C(=N\NC(=O)C(N)=O)c1cccc(C(F)(F)F)c1 | 5% | 7% | 2 | 2% | -1% | 7%
CC(C)NC(=O)N(C)C[C@H]1OCCCC[C@@H](C)Oc2ccc(NC(=O)C3CCCCC3)cc2C(=O)N([C@H](C)CO)C[C@@H]1C | -1% | ? | -12 | -1% | 12µM* | ?
CCCc1c(-c2ccccc2Br)ncn1Cc1ccccc1OC | ? | 2.3µM* | 1 | ? | 2.3µM* | ?
CN(C)c1cccc(C(=O)Nc2nc3ccc(S(=O)(=O)N4CCCC4)cc3s2)c1 | / | 6.5µM* | / | / | 8.2µM* | -18%
COc1cccc(/C=N/NC(=O)c2cccc3ccccc23)c1OC | -7% | ? | 22 | -11% | ? | i
O=C(Cc1cccnc1)N1CCC(N2C(=O)C(O)C23CCCCC3)CC1 (centres undefined) | / | / | / | / | / | 55%
CCC(=O)N1Cc2ccccc2CC2(CCN(CCc3ccc(C)cc3)CC2)C1 | / | / | / | / | / | 35µM*
CCOc1ccccc1CNC(=O)c1nc(-c2ccc(Cl)cc2)n2c1CCCCC2 | / | 23µM* | / | / | ? | -15%
CCOC(=O)c1c2c(n3ccccc13)C(=O)c1ccccc1C2=O | / | 10µM* | / | / | 10µM* | /
COc1ccc(-c2nc3cnc(N(C)C)nc3n(-c3ccccc3)c2=O)cc1 | / | 6% | / | / | 21% | 0%
CCOC(=O)c1sc(NC(C)C)nc1C(F)(F)F | / | / | / | / | / | -9%
COC(=O)c1ccc2nc(-c3ccc(F)cc3)c(Cc3ccsc3)n2c1 | 12% | ? | 25 | 11% | 18µM* | 7.1µM*
O=C(OCc1nnc(-c2ccccc2)o1)c1ccc(Cl)cc1 | -2% | -10% | -14 | -1% | 8% | -4%
COc1ccc(N2CCC(N)C2=O)cc1 (centres undefined) | / | / | / | / | / | 33%
Cc1ccc(C(=O)NC2CC2)cc1S(=O)(=O)N1CCCC1 | / | / | / | / | / | -12%
NC(=O)c1cc(-c2csc(-c3cccnc3)n2)ccc1O | -1% | -23% | ? | -10% | 13µM* | ?
CCCCN(CCCC)C(=O)C1CCN(S(=O)(=O)c2cccc3nsnc23)CC1 | / | 16µM* | / | / | 26µM* | 0%
CCCCC(=O)NC(=S)NNC(=O)c1ccc(OC)cc1 | ? | 4.6µM* | 205 | ? | 3.3µM* | ?
SMILES | HT1080NT lethal | TDP1 cell CPT | IL-1B inflam inh | HT1080 IDH1KD tx | DT40 TDP1 no CPT | 12-LOX inh
COc1cccc(NC(=S)N2CCC(C(=O)c3ccc(F)cc3)CC2)c1 | -2% | ? | ? | 0% | ? | -27%
O=C1C=C(c2ccc(-c3ccccc3)c(F)c2)C[C@@H](c2ccc(F)cc2)C1 | 8% | ? | 20 | 8% | ? | 2%
Cc1ccc(CC(=O)NC(C)c2ccccn2)cc1C (centres undefined) | / | / | / | / | / | 33%
CCOc1cccc(CNc2ccc(O)cc2)c1OCc1ccc(Cl)cc1Cl | ? | 15µM* | ? | 21µM* | 21µM* | i
COc1ccc(C(=O)c2oc3ccccc3c2NC(=O)c2cccc(OC)c2)cc1 | / | -14% | / | / | -3% | -28%
Cn1ncc(N=Cc2ccccc2)c1C(=O)Nc1cccc(Cl)c1 | 5% | ? | 4 | 1% | 18µM* | ?
CCN(CC)C(=O)CC(c1ccc(OC)cc1)c1c(OC)cc(OC)c2ccc(=O)oc12 (centres undefined) | -4% | 23µM* | -23 | -6% | ? | ?
CCc1nc2ccc(C(=O)Nc3cc(-c4ccccc4)ccc3OC)cn2c1N(C)Cc1ccc(Cl)cc1 | ? | 18µM* | ? | ? | 21µM* | -3%
COc1ccc(NC(=O)COC(=O)c2nn(C)c(=O)c3ccccc23)cc1 | / | / | / | / | / | 5%
O=S(=O)(NCCc1csc2nc(-c3ccc(Cl)cc3)nn12)c1ccc2c(c1)OCCO2 | / | 15µM* | / | / | 9.2µM* | -19%
CCOC(=O)c1ccc(N2C(=O)CC(Sc3nc(C)cc(C)n3)C2=O)cc1 (centres undefined) | 11% | -27% | 9 | 5% | ? | 0%
CN(C)c1ccc(CNCCC(Cc2ccccc2)c2ccco2)cc1 (centres undefined) | 18µM* | 9.2µM* | -99* | 23µM* | 10µM* | -16%
O=C(O)CS/C(=C/c1ccc2ccccc2c1)c1nc2ccccc2s1 | / | / | / | / | / | -7%
CC1=NN(C(=O)CSCc2ccc(F)cc2Cl)C(O)(C(F)(F)F)C1 (centres undefined) | / | / | / | / | / | -1%
Cc1ccc(-c2cn3ccccc3n2)cc1C | / | / | / | / | / | 7%
O=Cc1ccc(N2N=C(c3ccccc3)CC2c2ccccc2)cc1 (centres undefined) | -21% | -3% | 7 | -2% | -21% | 37%
Cc1ccc(-n2c(SCC(=O)NC3CCS(=O)(=O)C3)nc3ccccc3c2=O)c(C)c1 (centres undefined) | -10% | ? | 0 | -8% | 16µM* | 9%

Screening results as filed in PubChem.
